PubChem BioAssay AID1159580 (chemical genetic matrix, 2015)
Screen size: about 5,500 compounds; about 2,000 (36%) were called active. Another 18% or so got no clear call; they are omitted. No stated cut-off is given here; in the data, active means normalized growth mostly below about 0.91 (no sharp cut-off); inconclusive means no clear call, values can overlap the other calls; inactive means mostly above about 0.92. Some of the results follow.

Experiment: chemical genetic growth profiling, strain panel (AID 1159580);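 further: tested at 20 µM; growth read once vehicle control cultures reached saturation at 30 °C; 1 = growth at the plate median or of vehicle wells; lower values mean less growth of the strain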
Conditions: growth OD

Measured: normalized growth

CC(=O)O[C@H]1C(=O)[C@@]2(C)C([C@H](OC(=O)c3ccccc3)[C@]3(O)C[C@H](OC(=O)[C@H](O)[C@@H](NC(=O)c4ccccc4)c4ccccc4)C(C)=C1C3(C)C)[C@]1(OC(C)=O)CO[C@@H]1C[C@@H]2O (stereo partly specified)
active: S. cerevisiae deletion strains, locus YKL009W, strain mrt4, active compounds read low 0.636 | S. cerevisiae deletion strains, locus YKL068W, active compounds read low 0.781 | S. cerevisiae deletion strains, locus YKL085W, strain MDH1 (second series), active compounds read low 0.884 | S. cerevisiae deletion strains, locus YKL085W, strain MDH1, active compounds read low 0.884 | S. cerevisiae deletion strains, locus YLR418C, strain cdc73, active compounds read low 1.25 [resistant] | S. cerevisiae deletion strains, locus YML124C, strain tub3, active compounds read low 1.11 [resistant] | S. cerevisiae deletion strains, locus YMR078C, strain ctf18, active compounds read low 1.1 [resistant] | S. cerevisiae deletion strains, locus YMR223W, strain ubp8, active compounds read low 1.12 [resistant] | S. cerevisiae deletion strains, locus YNL248C, strain rpa49, active compounds read low 0.783 | S. cerevisiae deletion strains, locus YNR052C, strain pop2, active compounds read low 1.09 [resistant] | S. cerevisiae deletion strains, locus YOR136W, strain idh2, active compounds read low 1.1 [resistant] | S. cerevisiae deletion strains, locus YOR144C, strain elg1, active compounds read low 1.1 [resistant] | S. cerevisiae deletion strains, locus YPR167C, strain met16, active compounds read low 1.08 [resistant]
inactive: S. cerevisiae deletion strains, locus YJR066W, strain TOR1, active compounds read low 0.943 | S. cerevisiae deletion strains, locus YJR075W, strain HOC1, active compounds read low 1.04 | S. cerevisiae deletion strains, locus YKL160W, strain elf1, active compounds read low 1.01 | S. cerevisiae deletion strains, locus YKL190W, strain CNB1, active compounds read low 1.02 | S. cerevisiae deletion strains, locus YKR026C, strain gcn3, active compounds read low 0.999 | S. cerevisiae deletion strains, locus YKR091W, strain srl3, active compounds read low 1 | S. cerevisiae deletion strains, locus YLL001W, strain dnm1, active compounds read low 1.05 | S. cerevisiae deletion strains, locus YLL026W, active compounds read low 0.993 | S. cerevisiae deletion strains, locus YLL041C, strain sdh2, active compounds read low 0.979 | S. cerevisiae deletion strains, locus YLR027C, strain aat2, active compounds read low 0.97 | S. cerevisiae deletion strains, locus YLR039C, strain RIC1, active compounds read low 1.06 | S. cerevisiae deletion strains, locus YLR058C, strain SHM2, active compounds read low 1.03 | S. cerevisiae deletion strains, locus YLR102C, strain apc9, active compounds read low 1.03 | S. cerevisiae deletion strains, locus YLR113W, strain HOG1, active compounds read low 0.945 | S. cerevisiae deletion strains, locus YLR221C, strain rsa3, active compounds read low 1.03 | S. cerevisiae deletion strains, locus YLR258W, strain gsy2, active compounds read low 0.997 | S. cerevisiae deletion strains, locus YLR262C, strain YPT6 (second series), active compounds read low 1.02 | S. cerevisiae deletion strains, locus YLR262C, strain YPT6, active compounds read low 1.15 | S. cerevisiae deletion strains, locus YLR268W, strain sec22, active compounds read low 1.06 | S. cerevisiae deletion strains, locus YLR320W, strain mms22, active compounds read low 1.01 | S. cerevisiae deletion strains, locus YLR330W, strain CHS5, active compounds read low 1.03 | S. cerevisiae deletion strains, locus YLR342W, strain FKS1 (second series), active compounds read low 1.06 | S. cerevisiae deletion strains, locus YLR342W, strain FKS1, active compounds read low 1 | S. cerevisiae deletion strains, locus YLR357W, strain rsc2, active compounds read low 1 | S. cerevisiae deletion strains, locus YLR370C, strain arc18, active compounds read low 1.02 | S. cerevisiae deletion strains, locus YLR371W, strain rom2, active compounds read low 1.03 | S. cerevisiae deletion strains, locus YLR384C, strain iki3, active compounds read low 0.982 | S. cerevisiae deletion strains, locus YML016C, strain PPZ1, active compounds read low 1.03 | S. cerevisiae deletion strains, locus YML032C, strain rad52, active compounds read low 1.05 | S. cerevisiae deletion strains, locus YML120C, strain ndi1, active compounds read low 1.02 | S. cerevisiae deletion strains, locus YMR058W, strain fet3, active compounds read low 0.968 | S. cerevisiae deletion strains, locus YMR125W, strain sto1, active compounds read low 1.01 | S. cerevisiae deletion strains, locus YMR129W, active compounds read low 0.987 | S. cerevisiae deletion strains, locus YMR205C, strain PFK2, active compounds read low 1.02 | S. cerevisiae deletion strains, locus YMR231W, strain pep5, active compounds read low 0.983 | S. cerevisiae deletion strains, locus YMR263W, strain SAP30, active compounds read low 1.06 | S. cerevisiae deletion strains, locus YMR307W, strain GAS1, active compounds read low 1.09 | S. cerevisiae deletion strains, locus YNL067W, strain RPL9B, active compounds read low 1.02 | S. cerevisiae deletion strains, locus YNL071W, strain lat1, active compounds read low 0.972 | S. cerevisiae deletion strains, locus YNL128W, strain TEP1, active compounds read low 1.05 | S. cerevisiae deletion strains, locus YNL153C, strain GIM3, active compounds read low 1.03 | S. cerevisiae deletion strains, locus YNL183C, strain NPR1, active compounds read low 0.952 | S. cerevisiae deletion strains, locus YNL209W, strain ssb2, active compounds read low 1.01 | S. cerevisiae deletion strains, locus YNL233W, strain BNI4, active compounds read low 1.02 | S. cerevisiae deletion strains, locus YNL250W, strain rad50, active compounds read low 0.921 | S. cerevisiae deletion strains, locus YNL271C, strain bni1, active compounds read low 1 | S. cerevisiae deletion strains, locus YNL298W, strain CLA4, active compounds read low 0.941 | S. cerevisiae deletion strains, locus YNL307C, strain MCK1, active compounds read low 1.03 | S. cerevisiae deletion strains, locus YNL322C, strain KRE1 (second series), active compounds read low 0.986 | S. cerevisiae deletion strains, locus YNL322C, strain KRE1, active compounds read low 1.03 | S. cerevisiae deletion strains, locus YNR049C, strain mso1, active compounds read low 1 | S. cerevisiae deletion strains, locus YOL006C, strain TOP1, active compounds read low 1.01 | S. cerevisiae deletion strains, locus YOL012C, strain htz1 2.06 | S. cerevisiae deletion strains, locus YOL147C, strain pex11, active compounds read low 1.05 | S. cerevisiae deletion strains, locus YOR001W, strain rrp6, active compounds read low 0.902 | S. cerevisiae deletion strains, locus YOR061W, strain CKA2, active compounds read low 1.03 | S. cerevisiae deletion strains, locus YOR069W, strain VPS5, active compounds read low 1.02 | S. cerevisiae deletion strains, locus YOR070C, strain gyp1, active compounds read low 0.995 | S. cerevisiae deletion strains, locus YOR080W, strain dia2, active compounds read low 1.01 | S. cerevisiae deletion strains, locus YOR083W, strain WHI5, active compounds read low 1.01 | S. cerevisiae deletion strains, locus YOR106W, strain vam3, active compounds read low 0.987 | S. cerevisiae deletion strains, locus YOR231W, strain MKK1, active compounds read low 0.964 | S. cerevisiae deletion strains, locus YOR265W, strain rbl2, active compounds read low 0.999 | S. cerevisiae deletion strains, locus YOR270C, strain vph1, active compounds read low 0.866 | S. cerevisiae deletion strains, locus YOR290C, strain snf2, active compounds read low 1.02 | S. cerevisiae deletion strains, locus YOR316C, strain cot1, active compounds read low 1.06 | S. cerevisiae deletion strains, locus YPL051W, strain arl3, active compounds read low 0.987 | S. cerevisiae deletion strains, locus YPL055C, strain LGE1, active compounds read low 1.1 | S. cerevisiae deletion strains, locus YPL078C, strain atp4, active compounds read low 0.956 | S. cerevisiae deletion strains, locus YPL106C, strain sse1, active compounds read low 1.04 | S. cerevisiae deletion strains, locus YPL240C, strain hsp82, active compounds read low 0.994 | S. cerevisiae deletion strains, locus YPL241C, strain CIN2, active compounds read low 1.04 | S. cerevisiae deletion strains, locus YPL256C, strain CLN2, active compounds read low 1.1 | S. cerevisiae deletion strains, locus YPR119W, strain clb2, active compounds read low 1.03 | S. cerevisiae deletion strains, locus YPR141C, strain kar3, active compounds read low 0.94 | S. cerevisiae deletion strains, locus YPR163C, strain tif3, active compounds read low 1.05 | S. cerevisiae deletion strains, strain wtn01, active compounds read low 1.09 | S. cerevisiae strains, strain wild type, active compounds read low 0.995
